A short description of experiment [1]: ATG_CRE_CIS: Attagene CIS-FACTORIAL HepG2 Assay for human cAMP Responsive Element (CRE) binding protein 3 (AID 2282926). Conditions: HepG2 CRE cis-reporter, Attagene multiplexed mRNA; actives raise or lower the signal. In outline:
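Liver-derived HepG2, transfected with a CRE-containing reporter panel, exposed 24 h; transcript levels sized and quantified by capillary electrophoresis of labelled amplicons; signal changes either way referenced to vehicle.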

Experiment [2] concerns the target CCAAT/enhancer-binding protein beta (Homo sapiens) (UniProt P17676). Description: ATG_C_EBP_CIS: Attagene CIS-FACTORIAL HepG2 Assay for human CCAAT/Enhancer Binding Protein (C/EBP) beta (AID 2282927). The note with it: HepG2 Attagene cis-factorial transcription factor reporter; actives raise or lower the signal. In a few lines: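 Endogenous transcription factor activity in human liver HepG2 cells is inferred from induction of a CEBPB-linked reporter mRNA. Exposure lasts 24 h; activity is fitted in both directions relative to DMSO.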

Experiment [3] can be described thus: ATG_CMV_CIS: Attagene CIS-FACTORIAL HepG2 Assay for human CMV (Internal Marker) (AID 2282928).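 Further: endpoint acts as a background internal control marker rather than a target.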 Conditions: HepG2 CMV promoter reporter, transcription factor profiling; actives raise or lower the signal. In outline:
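Reporter transcripts from transfected HepG2 cells are isolated after 24 h of chemical dosing, reverse-transcribed and amplified. Fragments labeled with 6-FAM are cut with HpaI and quantified by capillary electrophoresis; DMSO defines baseline.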

Experiment [4] in a line: ATG_DR4_LXR_CIS: Attagene CIS-FACTORIAL HepG2 Assay for human Liver X Receptor (LXR), DR4 submotif (AID 2282929). The note with it: HepG2 Attagene DR4 cis-reporter, mRNA transcription; actives raise or lower the signal. In outline:
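Endogenous factor activity at a DR4 cis-element is read as reporter mRNA in transiently transfected HepG2 cells. Exposure lasts 24 h; transcripts are amplified, fluorescently labelled and sized by capillary electrophoresis, with DMSO as baseline.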

Experiment [5] addresses Aryl hydrocarbon receptor (Homo sapiens) (UniProt P35869). Put plainly: ATG_Ahr_CIS: Attagene CIS-FACTORIAL HepG2 Assay for human Aryl Hydrocarbon Receptor (Ahr) (AID 2282930). Conditions: HepG2 AhR cis-factorial reporter transcription; actives raise or lower the signal. In outline: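 Transient MRTU transfection of HepG2 → 24 h compound exposure → total RNA, oligo(dT) RT → PCR, 6-FAM extension, HpaI cut → CE fluorescence. DMSO = baseline; bidirectional curve fit.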

A short description of experiment [6]: ATG_AP_1_CIS: Attagene CIS-FACTORIAL HepG2 Assay for human Activator Protein 1 (AP-1) (AID 2282931). Conditions: HepG2 Attagene cis-factorial AP-1 reporter mRNA; actives raise or lower the signal. In a few lines: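 Fluorescence of labelled PCR fragments separated by capillary electrophoresis gives reporter mRNA levels. HepG2 with transfected cis-regulated reporter units, 24 h exposure; DMSO serves as baseline for bidirectional curve fits.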

Experiment [7] can be described thus: ATG_AP_2_CIS: Attagene CIS-FACTORIAL HepG2 Assay for human Activator Protein 2 (AP-2) (AID 2282932). The note with it: HepG2 AP-2 cis-reporter, Attagene transcription factor profiling; actives raise or lower the signal. In outline:
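Endogenous transcription factor activity is reported through transfected multiplex reporter constructs in HepG2, after 24 h of compound exposure. Transcripts were quantified by RT-PCR and capillary electrophoresis of fluorescent fragments. Bidirectional fit against DMSO.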

Experiment [8] is described as follows: ATG_BRE_CIS: Attagene CIS-FACTORIAL HepG2 Assay for human Bone Morphogenetic Protein (BMP) Response Element (BRE) (AID 2282933). The note with it: HepG2 BMP response element reporter, Attagene transcription factor profiling; actives raise or lower the signal. In outline: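 A HepG2 multiplex reporter system measured inducible reporter mRNA 24 h post-dosing. Detection: RT-PCR, 6-FAM primer extension, HpaI digestion, capillary electrophoresis. Activity fitted bidirectionally relative to DMSO.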

Experiment [9] has as its target Retinoic acid receptor alpha (Homo sapiens) (UniProt P10276). Description: ATG_DR5_RAR_CIS: Attagene CIS-FACTORIAL HepG2 Assay for human Retinoic Acid Receptor Alpha (RARE), DR5 submotif (AID 2282934).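 On AC50: reporter responds to endogenous RAR alpha beta and gamma in HepG2 not RARA alone.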 The note with it: HepG2 Attagene cis-factorial RARE DR5 reporter, mRNA; actives raise or lower the signal. In a few lines:
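Transient MRTU transfection of HepG2; 24 h compound treatment; TriZol RNA, oligo(dT) RT, PCR, FAM labelling, capillary electrophoresis. Bidirectional fit vs DMSO. Endogenous TF activity at DR5 RARE.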

Experiment [10] concerns the target Transcription factor E2F1 (Homo sapiens) (UniProt Q01094). Description: ATG_E2F_CIS: Attagene CIS-FACTORIAL HepG2 Assay for human E2F Transcription Factor 1 (AID 2282935). The note with it: HepG2 Attagene cis-reporter, E2F reporter RNA transcripts; actives raise or lower the signal. In a few lines: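 Gain or loss of reporter transcript, fitted against DMSO, reflects E2F1-driven transcription. Transiently transfected HepG2 dosed 24 h before RNA isolation. Quantified by fluorescent RT-PCR products separated by capillary electrophoresis.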

Each structure is given as a SMILES string. Several values for one entry are separate records, joined by “and”; a condition that tells them apart may be missing. Identical values can stand only once. Some compounds were tested as several samples or in several runs, with calls that do not always agree. Activity calls are given as the source filed them. How the source made its calls: active means hit-call score of the fitted dose curve at least 0.9, where 1 is the maximum; inactive means score below 0.9.

Drawing on PubChem BioAssay (EPA / NIEHS), this text covers AC50 and outcome for 17 compounds.

The AC50 is the midpoint of the concentration-response curve, whichever way the signal moves.

Chain of Retinoic acid receptor alpha (Homo sapiens) (P10276 whole entry, looked up): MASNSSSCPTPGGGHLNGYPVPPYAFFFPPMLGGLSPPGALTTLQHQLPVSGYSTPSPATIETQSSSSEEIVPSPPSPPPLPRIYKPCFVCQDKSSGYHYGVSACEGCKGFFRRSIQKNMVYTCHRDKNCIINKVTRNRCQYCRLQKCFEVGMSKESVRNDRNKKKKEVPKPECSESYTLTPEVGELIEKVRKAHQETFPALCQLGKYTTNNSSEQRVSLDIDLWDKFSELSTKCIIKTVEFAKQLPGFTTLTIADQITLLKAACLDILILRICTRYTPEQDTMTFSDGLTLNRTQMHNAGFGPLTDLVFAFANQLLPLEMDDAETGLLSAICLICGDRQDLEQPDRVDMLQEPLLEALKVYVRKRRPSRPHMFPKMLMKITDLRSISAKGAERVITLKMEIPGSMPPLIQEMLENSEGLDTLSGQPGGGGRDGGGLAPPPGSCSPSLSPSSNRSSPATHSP
Chain of Aryl hydrocarbon receptor (Homo sapiens) (P35869 whole entry, looked up): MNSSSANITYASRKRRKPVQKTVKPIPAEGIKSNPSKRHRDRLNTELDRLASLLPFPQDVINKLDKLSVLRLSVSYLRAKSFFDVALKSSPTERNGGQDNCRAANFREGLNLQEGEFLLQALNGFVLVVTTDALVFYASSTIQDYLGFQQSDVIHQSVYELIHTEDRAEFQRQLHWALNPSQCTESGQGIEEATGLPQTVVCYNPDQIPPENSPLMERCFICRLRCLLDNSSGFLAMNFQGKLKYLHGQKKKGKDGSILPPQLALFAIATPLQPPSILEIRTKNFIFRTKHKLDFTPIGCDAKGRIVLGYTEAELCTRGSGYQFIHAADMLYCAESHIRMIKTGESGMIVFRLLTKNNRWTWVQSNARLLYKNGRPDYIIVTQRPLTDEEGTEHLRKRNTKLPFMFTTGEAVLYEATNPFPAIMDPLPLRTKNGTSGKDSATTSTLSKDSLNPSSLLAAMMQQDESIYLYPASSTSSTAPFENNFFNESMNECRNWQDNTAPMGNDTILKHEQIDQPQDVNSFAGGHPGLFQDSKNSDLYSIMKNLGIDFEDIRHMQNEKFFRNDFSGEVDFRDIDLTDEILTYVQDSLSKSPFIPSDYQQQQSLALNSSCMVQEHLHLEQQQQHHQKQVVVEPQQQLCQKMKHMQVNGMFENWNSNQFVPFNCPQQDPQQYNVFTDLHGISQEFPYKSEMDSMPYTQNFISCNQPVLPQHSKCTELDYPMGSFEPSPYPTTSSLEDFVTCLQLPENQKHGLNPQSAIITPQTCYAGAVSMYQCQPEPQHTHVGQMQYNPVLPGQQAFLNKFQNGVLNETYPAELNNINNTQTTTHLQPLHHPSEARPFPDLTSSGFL
Chain of Transcription factor E2F1 (Homo sapiens) (Q01094 whole entry, looked up): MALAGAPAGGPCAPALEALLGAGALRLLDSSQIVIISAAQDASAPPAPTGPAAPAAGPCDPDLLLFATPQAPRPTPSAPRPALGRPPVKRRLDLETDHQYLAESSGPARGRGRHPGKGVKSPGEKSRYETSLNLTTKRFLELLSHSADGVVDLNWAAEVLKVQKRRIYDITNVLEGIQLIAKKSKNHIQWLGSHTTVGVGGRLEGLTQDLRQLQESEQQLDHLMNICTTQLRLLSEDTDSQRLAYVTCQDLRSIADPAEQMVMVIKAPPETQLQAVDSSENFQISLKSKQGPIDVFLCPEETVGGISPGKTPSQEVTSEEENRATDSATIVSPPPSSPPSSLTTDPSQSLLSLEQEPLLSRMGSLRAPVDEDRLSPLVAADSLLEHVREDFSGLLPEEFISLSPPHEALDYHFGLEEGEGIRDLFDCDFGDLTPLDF
Chain of CCAAT/enhancer-binding protein beta (Homo sapiens) (P17676 whole entry, looked up): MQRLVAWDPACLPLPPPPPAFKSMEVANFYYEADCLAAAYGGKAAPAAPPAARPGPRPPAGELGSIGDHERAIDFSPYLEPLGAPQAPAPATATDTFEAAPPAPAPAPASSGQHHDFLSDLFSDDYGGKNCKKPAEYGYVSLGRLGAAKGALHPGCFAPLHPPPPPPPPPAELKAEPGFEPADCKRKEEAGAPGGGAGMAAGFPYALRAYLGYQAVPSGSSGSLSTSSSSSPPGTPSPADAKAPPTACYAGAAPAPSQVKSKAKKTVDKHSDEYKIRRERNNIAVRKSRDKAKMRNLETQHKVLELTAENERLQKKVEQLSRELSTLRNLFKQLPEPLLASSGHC

Regarding `Cc1cc2c3c(c1)C(c1ccccc1)=N[C@@H](NC(=O)c1ccncc1)C(=O)N3CC2`, the half-maximal activity concentration (AC50) was 100 µM (active) in [1], 100 µM (active) in [3] and 161 µM (active) in experiment [4]. For the same compound, the outcome in experiment [2], in [5], in [6], in experiment [7], in experiment [8] and in [9] was inactive. In [10], the result was inactive.

Consider `CCSC(=O)N(CC)C1CCCCC1`, for which the compound was classed as inactive in [1], in experiment [2], in experiment [3], in [5], in experiment [6] and in experiment [7]. The call in [8] and in experiment [10] was inactive.

For `c1cc2ccc3cccc4ccc(c1)c2c34`, the result in experiment [1], in [2], in experiment [3], in experiment [4], in experiment [6] and in experiment [7] was inactive. Moreover, the compound was classed as inactive in experiment [10]. Moreover, the concentration at half-maximal activity (AC50) is 68.7 µM (active) in experiment [5] and 7.9 µM (active) in [9].

Turning to `CCC(=O)O[C@H]1CC[C@H]2[C@@H]3CCC4=CC(=O)CC[C@]4(C)[C@H]3CC[C@]12C`, the concentration at half-maximal activity (AC50) was 144 µM (active) [middle of 4 runs] in experiment [1]; 72.9 µM (active) and 100 µM (active) in experiment [3]; 38.6 µM (active) in experiment [5]. Besides, the result in [2], in experiment [3], in experiment [5], in experiment [6], in [7] and in experiment [9] was inactive. Besides, the outcome in experiment [10] was inactive.

Consider `CC(C)(c1ccccc1)c1ccc(O)cc1`, for which the half-maximal activity concentration (AC50) in experiment [2] is 46.6 µM (active); in experiment [3], 23.8 µM (active) and 38.4 µM (active) and 43 µM (active); in experiment [6], 45.8 µM (active) [middle of 4 runs]; in experiment [7], 33.4 µM (active); in experiment [9], 1.8 µM (active) and 11.7 µM (active); in experiment [10], 56.3 µM (active). For the same compound, the result in experiment [2], in experiment [3], in experiment [5], in experiment [7], in experiment [9] and in experiment [10] was inactive.

In the case of `Clc1ccc(Cl)cc1`, the outcome in [1], in [2], in [3], in [5], in experiment [6] and in experiment [7] was inactive. In addition, the compound was classed as inactive in [8], in [9] and in [10].

As for `CCOP(=S)(OCC)SCSC(C)(C)C`, the compound was classed as inactive in experiment [1], in [2], in experiment [3], in [5], in [6] and in experiment [7]. Further, the call in [8] and in experiment [10] was inactive. Further, in experiment [5], the concentration at half-maximal activity (AC50) is 78.2 µM (active).

For `CCCCCCOC(=O)c1ccccc1C(=O)OCCCCCC`, the call in experiment [1], in [2], in experiment [3], in experiment [5], in [7] and in experiment [8] was inactive. The result in experiment [9] and in [10] was inactive. Besides, in [6], the concentration at half-maximal activity (AC50) was 45.3 µM (active).

Take `CCC(C)(CC)c1cc(NC(=O)c2c(OC)cccc2OC)on1`: the AC50 in [1] is 1.16 µM (active); in experiment [2] it was 1.48 µM (active); in experiment [5], 20.5 µM (active); in experiment [9], 12.7 µM (active). Also, the result in experiment [3], in experiment [6], in experiment [7] and in experiment [10] was inactive.

`Clc1ccc(C(c2ccccc2Cl)C(Cl)(Cl)Cl)cc1` (stereo not given): the compound was called inactive in experiment [1], in experiment [2], in experiment [5], in experiment [7], in [8] and in experiment [9]. In experiment [10], the compound was classed as inactive. For the same compound, the AC50 in experiment [2] is 131 µM (active); in experiment [3], 37.5 µM (active) [middle of 4 runs]; in experiment [6] it was 40.4 µM (active) [middle of 4 runs].

Turning to `CO/C=C(/C(=O)OC)c1ccccc1COc1cccc(C(F)(F)F)n1`, the outcome in experiment [1], in experiment [2], in experiment [3], in [5], in experiment [6] and in [7] was inactive. Moreover, the call in [9] and in experiment [10] was inactive. For the same compound, the half-maximal activity concentration (AC50) in experiment [4] was 7.46 µM (active).

As for `O=NN(c1ccccc1)c1ccccc1`, the compound was classed as inactive in experiment [1], in experiment [2], in experiment [3], in [5], in experiment [7] and in experiment [9]. In experiment [10], the compound was called inactive. The half-maximal activity concentration (AC50) in [6] was 118 µM (active).

With `ClC1=C(Cl)[C@]2(Cl)[C@@H]3[C@@H]4C[C@@H]([C@H]5O[C@@H]45)[C@@H]3[C@@]1(Cl)C2(Cl)Cl`, the compound was called inactive in experiment [1], in experiment [2], in experiment [3], in experiment [5], in experiment [6] and in experiment [7]. In addition, the result in experiment [8] and in experiment [10] was inactive. Besides, the concentration at half-maximal activity (AC50) in experiment [4] was 16.7 µM (active); in experiment [9], 0.571 µM (active).

On to `CCOCCOC(C)=O`, for which the compound was classed as inactive in [1], in experiment [2], in experiment [3], in experiment [5], in [6] and in [7]. The compound was called inactive in experiment [8], in experiment [9] and in experiment [10].

As for `O=S(=O)(O)C(F)(F)C(F)(F)C(F)(F)C(F)(F)F`, the compound was called inactive in [1], in [2], in [3], in experiment [5], in experiment [6] and in experiment [7]. Moreover, the compound was called inactive in experiment [8], in [9] and in experiment [10]. In experiment [5], the concentration at half-maximal activity (AC50) is 110 µM (active).

In the case of `O=C(O)C(F)(F)C(F)(F)C(F)(F)C(F)(F)C(F)(F)C(F)(F)C(F)(F)C(F)(F)F`, the result in experiment [1], in experiment [2], in [3], in experiment [5], in [7] and in [8] was inactive. The outcome in [9] and in experiment [10] was inactive. The concentration at half-maximal activity (AC50) in [3] was 62.9 µM (active) and 267 µM (active); in experiment [6], 50.5 µM (active) and 274 µM (active) and 16.7 µM (active); in experiment [8], 248 µM (active); in experiment [10] it was 55.4 µM (active).

As for `CCCN(CCC)N=O`, the compound was classed as inactive in [1], in experiment [2], in experiment [3], in experiment [5], in experiment [6] and in [7]. Besides, the outcome in [9] and in experiment [10] was inactive.
